In PubChem BioAssay AID1159580 (chemical genetic matrix, 2015):
Several values for one entry are separate records, joined by “and”; a condition that tells them apart may be missing. Equal entries are not always repeated. Screen size: about 5,500 compounds; about 2,000 (36%) were called active. Roughly 18% stayed inconclusive and do not appear here. Rule as the data show it: active = normalized growth mostly below about 0.91 (no sharp cut-off); inconclusive = no clear call, values can overlap the other calls; inactive = mostly above about 0.92. The list shows a part of the results.

Test: chemical genetic growth profiling, strain panel (AID 1159580);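 also: tested at 20 µM; growth read once vehicle control cultures reached saturation at 30 °C; 1 = growth at the plate median or of vehicle wells; lower values mean less growth of the strain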
Settings: S. cerevisiae deletion strains, growth OD

Measured: normalized growth

CCCCCC/C=C\CCCCCCCc1cccc(O)c1C(=O)O
active: locus YER155C, strain BEM2 (second series), active compounds read low 0.843 | locus YMR058W, strain fet3, active compounds read low 0.734 | locus YMR125W, strain sto1, active compounds read low 0.852
inactive: locus YAL013W, strain DEP1, active compounds read low 1.08 | locus YAL021C, strain ccr4, active compounds read low 0.972 | locus YAL026C, strain drs2, active compounds read low 0.979 | locus YAL030W, strain snc1, active compounds read low 0.974 | locus YBL061C, strain skt5, active compounds read low 0.98 | locus YBR009C, strain hhf1, active compounds read low 0.997 | locus YBR021W, strain FUR4, active compounds read low 0.929 | locus YBR023C, strain chs3, active compounds read low 0.967 | locus YBR171W, strain sec66, active compounds read low 1.05 | locus YBR229C, strain ROT2, active compounds read low 0.988 | locus YBR231C, strain swc5, active compounds read low 0.942 | locus YBR279W, strain paf1, active compounds read low 0.984 | locus YCL011C, strain gbp2, active compounds read low 0.95 | locus YCL016C, strain dcc1, active compounds read low 0.989 | locus YCL029C, strain bik1, active compounds read low 0.985 | locus YCL061C, strain MRC1, active compounds read low 0.989 | locus YCL069W, strain vba3, active compounds read low 0.938 | locus YCR088W, strain abp1, active compounds read low 0.972 | locus YDL005C, strain med2, active compounds read low 0.958 | locus YDL035C, strain GPR1, active compounds read low 1.05 | locus YDL040C, strain nat1, active compounds read low 0.967 | locus YDL074C, strain BRE1, active compounds read low 0.992 | locus YDL101C, strain DUN1, active compounds read low 1.01 | locus YDL185W, strain tfp1, active compounds read low 1.01 | locus YDL192W, strain arf1, active compounds read low 1 | locus YDR001C, strain nth1, active compounds read low 0.983 | locus YDR069C, strain doa4, active compounds read low 0.971 | locus YDR101C, strain arx1, active compounds read low 0.987 | locus YDR137W, strain rgp1, active compounds read low 0.939 | locus YDR150W, strain NUM1, active compounds read low 1.04 | locus YDR159W, strain sac3, active compounds read low 0.974 | locus YDR162C, strain NBP2, active compounds read low 1.06 | locus YDR195W, strain ref2 0.975 | locus YDR297W, strain sur2, active compounds read low 0.979 | locus YDR318W, strain mcm21, active compounds read low 0.995 | locus YDR334W, strain swr1, active compounds read low 0.956 | locus YDR335W, strain msn5, active compounds read low 0.975 | locus YDR388W, active compounds read low 1.01 | locus YDR392W, strain spt3, active compounds read low 0.813 | locus YDR502C, strain sam2, active compounds read low 1.01 | locus YEL003W, strain gim4, active compounds read low 0.982 | locus YEL037C, strain rad23, active compounds read low 0.965 | locus YEL061C, strain CIN8 (second series), active compounds read low 0.953 | locus YEL061C, strain CIN8, active compounds read low 1.01 | locus YER015W, strain faa2, active compounds read low 0.982 | locus YER016W, strain bim1, active compounds read low 0.976 | locus YER110C, active compounds read low 0.981 | locus YER111C, strain swi4, active compounds read low 0.947 | locus YER155C, strain BEM2, active compounds read low 0.991 | locus YER167W, strain BCK2, active compounds read low 1.01 | locus YFR010W, strain ubp6, active compounds read low 0.993 | locus YGL078C, strain dbp3, active compounds read low 0.995 | locus YGL086W, strain mad1, active compounds read low 0.989 | locus YGL167C, strain pmr1, active compounds read low 0.966 | locus YGL173C, strain kem1, active compounds read low 0.976 | locus YGL227W, strain vid30, active compounds read low 0.955 | locus YGL240W, strain doc1, active compounds read low 0.976 | locus YGL248W, strain PDE1, active compounds read low 1.01 | locus YGL253W, strain hxk2, active compounds read low 0.975 | locus YGR135W, strain pre9, active compounds read low 1.03 | locus YGR252W, strain gcn5, active compounds read low 1.04 | locus YHR013C, strain ard1, active compounds read low 0.956 | locus YHR027C, strain rpn1, active compounds read low 0.992 | locus YHR030C, strain SLT2, active compounds read low 1 | locus YHR079C, strain IRE1 (second series), active compounds read low 0.992 | locus YHR079C, strain IRE1, active compounds read low 1.01 | locus YHR094C, strain hxt1, active compounds read low 0.992 | locus YHR129C, strain ARP1, active compounds read low 0.998 | locus YHR142W, strain chs7, active compounds read low 0.974 | locus YHR200W, strain rpn10, active compounds read low 1 | locus YIL066C, strain RNR3, active compounds read low 1.03 | locus YIL073C, strain SPO22, active compounds read low 1.3 | locus YIL125W, strain kgd1, active compounds read low 0.994 | locus YIR030C, strain dcg1, active compounds read low 0.995 | locus YJL092W, strain hpr5, active compounds read low 0.941 | locus YJL095W, strain BCK1 (second series), active compounds read low 0.97 | locus YJL095W, strain BCK1, active compounds read low 0.991 and 0.952 | locus YJL115W, strain asf1, active compounds read low 0.972 | locus YJL129C, strain trk1, active compounds read low 0.914 | locus YJL134W, strain LCB3, active compounds read low 1 | locus YJL154C, strain vps35, active compounds read low 0.971 | locus YJL164C, strain tpk1, active compounds read low 0.999 | locus YJL166W, strain qcr8, active compounds read low 0.976 | locus YJL168C, strain set2, active compounds read low 0.988 | locus YJL187C, strain SWE1 (second series), active compounds read low 0.997 | locus YJR043C, strain POL32, active compounds read low 1.06 | locus YJR066W, strain TOR1, active compounds read low 0.968 | locus YKL009W, strain mrt4, active compounds read low 1.02 | locus YKL068W, active compounds read low 1.01 | locus YKL085W, strain MDH1 (second series), active compounds read low 0.997 | locus YKL085W, strain MDH1, active compounds read low 0.997 | locus YKL160W, strain elf1, active compounds read low 0.997 | locus YKL190W, strain CNB1, active compounds read low 1.06 | locus YKR001C, strain vps1, active compounds read low 0.989 | locus YKR026C, strain gcn3, active compounds read low 0.961 | locus YKR091W, strain srl3, active compounds read low 0.978 | locus YLL001W, strain dnm1, active compounds read low 0.988 | locus YLL026W, active compounds read low 0.974 | locus YLL041C, strain sdh2, active compounds read low 0.989 | locus YLR027C, strain aat2, active compounds read low 0.986 | locus YLR039C, strain RIC1, active compounds read low 1.01 | locus YLR058C, strain SHM2, active compounds read low 1 | locus YLR102C, strain apc9, active compounds read low 0.987 | locus YLR113W, strain HOG1, active compounds read low 0.946 | locus YLR221C, strain rsa3, active compounds read low 0.944 | locus YLR258W, strain gsy2, active compounds read low 0.957 | locus YLR262C, strain YPT6 (second series), active compounds read low 0.939 | locus YLR262C, strain YPT6, active compounds read low 0.977 | locus YLR268W, strain sec22, active compounds read low 0.991 | locus YLR320W, strain mms22, active compounds read low 0.951 | locus YLR330W, strain CHS5, active compounds read low 1.06 | locus YLR342W, strain FKS1 (second series), active compounds read low 1.03 | locus YLR342W, strain FKS1, active compounds read low 0.964 | locus YLR357W, strain rsc2, active compounds read low 0.953 | locus YLR370C, strain arc18, active compounds read low 0.969 | locus YLR371W, strain rom2, active compounds read low 1 | locus YLR384C, strain iki3, active compounds read low 0.97 | locus YLR418C, strain cdc73, active compounds read low 0.953 | locus YML016C, strain PPZ1, active compounds read low 0.989 | locus YML032C, strain rad52, active compounds read low 1.02 | locus YML120C, strain ndi1, active compounds read low 0.973 | locus YML124C, strain tub3, active compounds read low 0.985 | locus YMR078C, strain ctf18, active compounds read low 0.999 | locus YMR129W, active compounds read low 0.963 | locus YMR205C, strain PFK2, active compounds read low 1.02 | locus YMR223W, strain ubp8, active compounds read low 1.01 | locus YMR231W, strain pep5, active compounds read low 0.999 | locus YMR263W, strain SAP30, active compounds read low 1.03 | locus YMR307W, strain GAS1, active compounds read low 1.01 | locus YNL067W, strain RPL9B, active compounds read low 1.03 | locus YNL071W, strain lat1, active compounds read low 0.97 | locus YNL183C, strain NPR1, active compounds read low 0.923 | locus YNL209W, strain ssb2, active compounds read low 0.974 | locus YNL233W, strain BNI4, active compounds read low 1.01 | locus YNL248C, strain rpa49, active compounds read low 0.983 | locus YNL250W, strain rad50, active compounds read low 0.982 | locus YNL271C, strain bni1, active compounds read low 0.99 | locus YNL298W, strain CLA4, active compounds read low 1.01 | locus YNL307C, strain MCK1, active compounds read low 0.995 | locus YNL322C, strain KRE1 (second series), active compounds read low 0.949 | locus YNL322C, strain KRE1, active compounds read low 1 | locus YNR049C, strain mso1, active compounds read low 0.973 | locus YNR052C, strain pop2, active compounds read low 1.01 | locus YOL012C, strain htz1 0.359 | locus YOL147C, strain pex11, active compounds read low 0.99 | locus YOR001W, strain rrp6, active compounds read low 0.927 | locus YOR061W, strain CKA2, active compounds read low 0.992 | locus YOR069W, strain VPS5, active compounds read low 0.995 | locus YOR070C, strain gyp1, active compounds read low 0.975 | locus YOR080W, strain dia2, active compounds read low 0.988 | locus YOR083W, strain WHI5, active compounds read low 1 | locus YOR106W, strain vam3, active compounds read low 0.985 | locus YOR136W, strain idh2, active compounds read low 0.988 | locus YOR144C, strain elg1, active compounds read low 0.994 | locus YOR184W, strain ser1, active compounds read low 0.999 | locus YOR231W, strain MKK1, active compounds read low 0.997 | locus YOR265W, strain rbl2, active compounds read low 0.987 | locus YOR270C, strain vph1, active compounds read low 1.01 | locus YOR290C, strain snf2, active compounds read low 1 | locus YOR316C, strain cot1, active compounds read low 0.986 | locus YPL051W, strain arl3, active compounds read low 0.974 | locus YPL078C, strain atp4, active compounds read low 0.971 | locus YPL106C, strain sse1, active compounds read low 1.01 | locus YPL240C, strain hsp82, active compounds read low 0.959 | locus YPL241C, strain CIN2, active compounds read low 0.997 | locus YPL256C, strain CLN2, active compounds read low 0.981 | locus YPR119W, strain clb2, active compounds read low 0.985 | locus YPR141C, strain kar3, active compounds read low 0.982 | locus YPR163C, strain tif3, active compounds read low 0.99 | locus YPR167C, strain met16, active compounds read low 1 | strain wtn01, active compounds read low 0.995
